# The full ranking holds about 140,000 sequences; the median of “enrichment ratio after two sorts for PhoP signalling” is about 0, and the highest 2% start at about 11. This excerpt belongs to a sample that is enriched for the highest values.
# B1: PhoQ; a variant is named by its letters at X, in order, P23837 (parent)
# chain: MKKLLRLFFPLSLRVRFLLATAAVVLVLSLAYGMVALIGYSVSFDKTTFRLLRGESNLFYTLAKWENNKLHVELPENIDKQSPTMTLIYDENGQLLWAQRDVPWLMKMIQPDWLKSNGFHEIEADVNDTSLLLSGDHSIQQQLQEVREDDDDAEMTHSVAVNVYPATSRMPKLTIVVVDTIPVELKSSYMVWSWFIYVLSANLLLVIPLLWVAAWWSLRPIEALAKEVRELEEHNRELLNPATTRELTSLVRNLNRLLKSERERYDKYRTTLTDLTHSLKTPLXXLQXXLRSLRSEKMSVSDAEPVMLEQISRISQQIGYYLHRASMRGGTLLSRELHPVAPLLDNLTSALNKVYQRKGVNISLDISPEISFVGEQNDFVEVMGNVLDNACKYCLEFVEISARQTDEHLYIVVEDDGPGIPLSKREVIFDRGQRVDTLRPGQGVGLAVAREITEQYEGKIVAGESMLGGARMEVIFGRQHSAPKDE
# Variants of: B1
# Test: enrichment ratio after two sorts for PhoP signalling (ratio (wild type AVST 3.29)); higher = more functional
# Conditions: with PhoP (E. coli)
row,Variant,enrichment ratio
1,EGNA,≤ 0.25
2,TEWA,38.4
3,NIYL,≤ 0.25
4,TEWN,9.81
5,KSWS,≤ 0.25
6,TERM,≤ 0.25
7,TEGM,4.56
8,TEWM,73.1
9,TEWS,28.5
10,YTYL,≤ 0.25
11,TEWR,6.71
12,TEYL,13
13,TEWG,3.3
14,QHAH,≤ 0.25
15,DNQP,≤ 0.25
16,LKHW,≤ 0.25
17,NWHW,≤ 0.25
18,WFMI,≤ 0.25
19,IWYG,≤ 0.25
20,WQRD,≤ 0.25
21,HEYK,≤ 0.25
22,RHGY,≤ 0.25
23,NEAM,≤ 0.25
24,TEGL,13.2

row,Variant,enrichment ratio
1,QEWD,4.99
2,TEEL,≤ 0.25
3,TEAM,16.4
4,KSWL,≤ 0.25
5,TEWL,21.7
6,TEWD,13
7,MEWL,≤ 0.25
8,KSWD,≤ 0.25
9,MEAM,9.82
10,TERL,≤ 0.25
11,SQYM,≤ 0.25
12,VRMI,≤ 0.25
13,QHIN,≤ 0.25
14,SFID,≤ 0.25
15,DARD,≤ 0.25
16,RDIV,≤ 0.25
17,NYWF,≤ 0.25
18,QEWF,≤ 0.25
19,TEWF,22
20,RLCT,≤ 0.25
21,NKEG,≤ 0.25
22,AIVI,13
23,ICVI,≤ 0.25
24,VHVI,≤ 0.25

row,Variant,enrichment ratio
1,WIVI,≤ 0.25
2,AQHE,≤ 0.25
3,AQVI,18.1
4,AQVK,≤ 0.25
5,AQRA,≤ 0.25
6,ADVE,≤ 0.25
7,AQVE,34.1
8,NQVI,≤ 0.25
9,AQVA,14.1
10,DEDS,≤ 0.25
11,DGNR,≤ 0.25
12,DLTS,≤ 0.25
13,PPKY,≤ 0.25
14,ICPL,≤ 0.25
15,KKGI,≤ 0.25
16,DIWR,≤ 0.25
17,HNLR,≤ 0.25
18,AKVE,≤ 0.25
19,AMVI,16.3
20,NMVI,≤ 0.25
21,AQWG,≤ 0.25
22,AIVE,12.3
23,RIVE,≤ 0.25
24,VLVI,≤ 0.25

row,Variant,enrichment ratio
1,AQVC,9.47
2,EQVS,≤ 0.25
3,AQVS,14
4,KQVS,≤ 0.25
5,AQVG,12
6,DFYH,≤ 0.25
7,PRHA,≤ 0.25
8,KVWY,≤ 0.25
9,KKYK,≤ 0.25
10,ETML,≤ 0.25
11,TGLV,12.3
12,RGLV,≤ 0.25
13,CFLV,≤ 0.25
14,APLV,≤ 0.25
15,SGHK,≤ 0.25
16,VRLV,≤ 0.25
17,VGLV,12.3
18,VHLV,≤ 0.25
19,NGLV,6.65
20,SGLV,17.9
21,AGLV,12.7
22,LWQD,≤ 0.25
23,FDMF,≤ 0.25
24,VNQQ,≤ 0.25

row,Variant,enrichment ratio
1,YCCF,≤ 0.25
2,NGGQ,≤ 0.25
3,MMPC,≤ 0.25
4,LNWD,≤ 0.25
5,VQIE,≤ 0.25
6,QIPP,≤ 0.25
7,NILV,0.722
8,GYLV,≤ 0.25
9,MGLW,≤ 0.25
10,MGLA,2.09
11,MGLV,15.2
12,GGLV,13.7
13,YFRP,≤ 0.25
14,IDDH,≤ 0.25
15,FGMD,≤ 0.25
16,FGMG,0.824
17,FGMI,11.8
18,FGGQ,3.04
19,FGMS,0.618
20,FGMW,≤ 0.25
21,FGMV,16.7
22,FGMQ,21.1
23,FGGG,≤ 0.25
24,YKMH,≤ 0.25

row,Variant,enrichment ratio
1,HWMV,≤ 0.25
2,RAPQ,≤ 0.25
3,ATVM,6.8
4,STPC,≤ 0.25
5,RGYF,≤ 0.25
6,TGYF,1.56
7,MGGS,17.9
8,MGVV,15.6
9,MGYV,13.4
10,MGHV,2.03
11,MGVA,≤ 0.25
12,TGVV,0.277
13,MGWV,6.77
14,MGYF,12.2
15,MGWI,1.07
16,MGVK,≤ 0.25
17,MMRA,≤ 0.25
18,DQCN,≤ 0.25
19,MMLA,≤ 0.25
20,ASGS,3.2
21,MGGA,24.1
22,MGGH,20.1
23,MGGQ,2.83
24,MGCI,5.38

row,Variant,enrichment ratio
1,MGCV,14
2,MGYQ,14
3,MGGD,≤ 0.25
4,MGDI,≤ 0.25
5,MTYQ,2.5
6,MGKI,≤ 0.25
7,MGKH,≤ 0.25
8,MGDS,≤ 0.25
9,SGGC,10.9
10,HITM,≤ 0.25
11,PRMN,≤ 0.25
12,EYFG,≤ 0.25
13,DTNW,≤ 0.25
14,LCAW,≤ 0.25
15,IYCG,≤ 0.25
16,MGDR,≤ 0.25
17,MGYD,≤ 0.25
18,MGHF,0.887
19,MGYS,12.2
20,MGHL,19.3
21,MGYI,13.6
22,MGWA,≤ 0.25
23,TGYS,1.45
24,MGYK,≤ 0.25

row,Variant,enrichment ratio
1,MGHI,19.7
2,TGHL,7.55
3,GGHL,≤ 0.25
4,EVSV,≤ 0.25
5,VKDT,≤ 0.25
6,DASS,≤ 0.25
7,QDGG,≤ 0.25
8,TVTL,15.2
9,TMTL,20.9
10,TATL,16.3
11,KSTL,≤ 0.25
12,FSTL,4.4
13,RYTL,≤ 0.25
14,TYTL,15.2
15,NATL,≤ 0.25
16,NITL,≤ 0.25
17,SPTL,≤ 0.25
18,KATL,≤ 0.25
19,GYTL,≤ 0.25
20,AVIL,1.98
21,LGEK,≤ 0.25
22,DFEL,≤ 0.25
23,FLSP,≤ 0.25
24,RASH,≤ 0.25

row,Variant,enrichment ratio
1,TGTL,13.5
2,CITL,≤ 0.25
3,NGTL,≤ 0.25
4,CFTL,15.7
5,GGTL,5.81
6,CMTL,≤ 0.25
7,FIIG,≤ 0.25
8,YFRE,≤ 0.25
9,AHLE,12.9
10,YEVE,≤ 0.25
11,YALE,14.7
12,AILE,2.65
13,MKLE,≤ 0.25
14,YELE,13.8
15,QPLE,≤ 0.25
16,FTLE,5.91
17,NHLE,≤ 0.25
18,HKLE,≤ 0.25
19,KALE,≤ 0.25
20,TKLE,12.7
21,PLTV,≤ 0.25
22,YFSG,≤ 0.25
23,RYRE,≤ 0.25
24,SNND,≤ 0.25

row,Variant,enrichment ratio
1,GKDT,≤ 0.25
2,PQNK,≤ 0.25
3,KRMQ,≤ 0.25
4,ADMG,≤ 0.25
5,MTHV,≤ 0.25
6,KKMS,≤ 0.25
7,MKMV,≤ 0.25
8,AIMG,6.65
9,MEMV,14.8
10,MEMS,63.4
11,MEHV,14.3
12,MEMW,≤ 0.25
13,AKMG,18.6
14,YYHV,≤ 0.25
15,MKMS,≤ 0.25
16,VCGT,≤ 0.25
17,VPIR,≤ 0.25
18,IAQH,≤ 0.25
19,SNQM,9.41
20,RNTT,≤ 0.25
21,NFHF,≤ 0.25
22,RATT,≤ 0.25
23,RPPR,≤ 0.25
24,QKLG,≤ 0.25

row,Variant,enrichment ratio
1,PTLR,≤ 0.25
2,NSHF,≤ 0.25
3,MEMG,12.8
4,MKMG,≤ 0.25
5,VEMG,6.39
6,MEVG,4.29
7,VEKK,≤ 0.25
8,VEMV,27.4
9,LQGT,≤ 0.25
10,RYHM,≤ 0.25
11,FHIH,≤ 0.25
12,PDKA,≤ 0.25
13,SIGW,11.7
14,SCGW,20.5
15,SVHW,≤ 0.25
16,SQGW,≤ 0.25
17,SRGW,2.5
18,SYGW,≤ 0.25
19,SVGW,14.4
20,SVGD,≤ 0.25
21,KYGW,≤ 0.25
22,TMAH,1.31
23,NNEC,≤ 0.25
24,VWTE,≤ 0.25

row,Variant,enrichment ratio
1,RHES,≤ 0.25
2,IKSM,≤ 0.25
3,WYNQ,≤ 0.25
4,MFWL,≤ 0.25
5,LQEM,≤ 0.25
6,TATI,5.19
7,YATM,≤ 0.25
8,IAEM,≤ 0.25
9,TAAM,13.6
10,KANE,≤ 0.25
11,KAAM,≤ 0.25
12,TAGE,≤ 0.25
13,TATM,27
14,TAEM,25.7
15,TANE,18.3
16,TARM,≤ 0.25
17,LGLR,≤ 0.25
18,IPIH,≤ 0.25
19,IDYN,≤ 0.25
20,LPTD,≤ 0.25
21,HEFY,≤ 0.25
22,DTSM,≤ 0.25
23,KANM,≤ 0.25
24,NAGL,≤ 0.25

row,Variant,enrichment ratio
1,TANL,10
2,KAGL,≤ 0.25
3,TANK,≤ 0.25
4,TANM,19.5
5,TAPM,≤ 0.25
6,TANS,11.9
7,TAGL,12.4
8,YANM,0.317
9,TACK,11.6
10,TAWM,9.41
11,ERPF,≤ 0.25
12,TCLM,1.01
13,EGYT,≤ 0.25
14,LDPK,≤ 0.25
15,DMWR,≤ 0.25
16,EPFH,≤ 0.25
17,QHGK,≤ 0.25
18,DCLA,≤ 0.25
